Values joined by “and” are separate entries in the source; they are usually repeats but may differ in a detail not shown here. Equal values may be shown once. The campaign covered roughly 260,000 compounds. About 1,500 (0.58%) were called active. Another 5% or so got no clear call; they are omitted.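 How the source made its calls: active means inhibition above a set limit at one or more doses, reproduced on every date tested; inconclusive means results disagree between test dates, or hit never tested in dose response; inactive means the rest.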 The list is a sample of the results. Results with a measured potency or affinity are listed apart.
The molecules below were run against Virion infectivity factor (Human immunodeficiency virus type 1 group M subtype B (isolate BH10)) + Virion infectivity factor (Human immunodeficiency virus type 1 group M subtype B (isolate BRU/LAI)) + Virion infectivity factor (Human immunodeficiency virus type 1 group M subtype B (isolate PCV12)) + Virion infectivity factor (Human immunodeficiency virus type 1 group M subtype B (isolate HXB2)) + DNA dC->dU-editing enzyme APOBEC-3G (Homo sapiens) (UniProt P69720+P69721+P69722+P69723+Q9HC16) (assay: inhibitors of Vif binding to APOBEC3G peptide, primary screen, biochemical, TR-FRET, GST-Vif 1-94, biotin-A3G peptide, dose response retest (AID 1117319;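 further: Vif residues 1-94 fused to GST binding biotinylated APOBEC3G peptide 110-148; 0% = full assay without inhibitor and 100% = GST in place of GST-Vif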)). Settings: hits give high values.

inhibition, inactive:
CCC(C)(C(=O)NC1CCCCC1)N(Cc1cccs1)C(=O)Cc1cccs1 (stereo not given) 23.9%, COc1cccc(OC)c1NC(=O)C1CCCN1C(=O)Nc1cccc(Cl)c1 (stereo not given) -0.22%, O=C(/C=C/c1cccc([N+](=O)[O-])c1)Nc1ccccn1 7.78%, CCOc1ccccc1NC(=O)COC(=O)COc1cccc2c1OC(C)(C)C2 2.02%, O=C(O)c1ccccc1-c1ccc(/C=C2\SC(=O)N(c3ccccc3)C2=O)o1 3.86%, COC(=O)C(C)N1C(=O)S/C(=C\c2ccc(-c3ccc(C(=O)O)cc3C)o2)C1=O (stereo not given) 15.9%, Cc1cccc(-n2ccnc2SCC(=O)O)c1C -0.53%, O=C(COc1ccc(Cl)cc1Cl)c1ccc[nH]1 19.3%, Cc1ccccc1OCC(=O)OCC(=O)c1ccc[nH]1 7.12%, Cc1ccnc(NC(=O)CCNC(=O)c2ccc(Cl)cc2)c1 -5.97%, COc1ccccc1N1CCN(C(=O)CSc2nnc(NC(=O)C3CC3)s2)CC1 9.27%, c1ccc(C2CNCCc3ccccc32)cc1 (stereo not given) -8.69%, CN1CCc2cc(Cl)c(O)cc2[C@@H](c2ccccc2)C1 -6.09%, CCc1cccc(C)c1NC(=O)Nc1c(Br)cnn1C -8.57%, Cc1ccc(S(=O)(=O)N2C[C@H]3[C@H]4C(=O)N(c5ccccc5)C(=O)[C@H]4C[C@H](OC(=O)NC4CCCC4)[C@@]3(O)C2)cc1 -0.48%, CC(OC(=O)c1ccc2c(c1)OCCO2)C(=O)NC1CCCCC1C (stereo not given) -7.15%, COc1ccc(C=C2C(=O)c3ccccc3C2=O)cc1O 4.34%, COc1cc(C=C2C(=O)c3ccccc3C2=O)ccc1O -0.66%, CCOC(=O)C1=C(C)NC(SCC(N)=O)=C(C#N)C1c1cccs1 (stereo not given) -2.81%, C#CCSC1=C(C#N)C(c2cccs2)C(C(=O)OCC)=C(C)N1 (stereo not given) 8.23%, Cn1c(SCC(=O)Nc2sc3c(c2C#N)CCC3)nnc1C1COc2ccccc2O1 (stereo not given) 2.45% and 32%, CCOC(=O)c1oc2ccccc2c1COC(=O)CNC(=O)c1cccc(C)c1 -6.29%, CN(C)Cc1c(C(=O)N/N=C/c2cccc(OCc3ccccc3)c2)nnn1-c1nonc1N 19.4%, CCN(CC)c1ccc(C(=O)NNC(=O)c2cccn2C)cc1 5.54%, O=C(O)c1ccc2c(c1)CCCN2 -1.03%, O=S(=O)(c1ccc2c(c1)CCCN2)N1CCCCC1 8.06%, CCOc1ccc(NC(=O)CN2CCN(CC(=O)Nc3ccc(C(N)=O)cc3)CC2)cc1 -3.98%, COc1ccc2c(c1)CC/C(=C/c1ccccn1)C2=O -2.19%, CCOc1ccc(/C=C/C2=Cc3c(sc(NC(=O)CSc4n[nH]c(N)n4)c3C#N)C(C)(C)C2)cc1 1.67%, Cc1ccsc1/C=C/C1=Cc2c(sc(NC(=O)CSc3n[nH]c(N)n3)c2C#N)C(C)(C)C1 22.1%, COC1C=COC2(C)Oc3c(C)c(O)c4c(O)c(c(CN5CCN(C)CC5)c(O)c4c3C2=O)NC(=O)C(C)=CC=CC(C)C(O)C(C)C(O)C(C)C(OC(C)=O)C1C (stereo not given) 13.7%, CO[C@H]1C=CO[C@@]2(C)Oc3c(C)c(O)c4c(O)c(c(C=NN5CCN(C6CCCC6)CC5)c(O)c4c3C2=O)NC(=O)C(C)=CC=C[C@H](C)[C@H](O)[C@@H](C)[C@@H](O)[C@@H](C)[C@H](OC(C)=O)[C@@H]1C -8.62%, CCCn1c2ccc(C)cc2c2nnc(SCCN3CCOCC3)nc21 -4.1%, CC(C)N1CCC(=O)NC1=O 3.79%, O=C1CC(CSc2ccc(Cl)cc2)=NN1 -2.88%, Cc1ccc(SCC2=NNC(=O)C2)cc1 74.7%, COc1ccc(CCNC(=O)c2ccc(NS(=O)(=O)c3c(C)noc3C)cc2)cc1OC -8.32%, COc1cccc(C(=O)N[C@@H](CCSC)c2nc3ccccc3[nH]2)c1 5.58%, Cc1ccc(C2C3CSCC=C3C(C#N)=C(N)C2(C#N)C#N)cc1 (stereo not given) 8.68%, N#CC1=C(N)C(C#N)(C#N)C(c2cccnc2)C2COCC=C12 (stereo not given) 0.31%, CCOC(=O)c1c(C)[nH]c(C(=O)OCC(=O)Nc2cccnc2Cl)c1C -0.74%, Cc1ccc(C(=O)CN2/C(=C(\O)c3ccccc3)C(=O)c3ccccc3S2(=O)=O)c(C)c1 2.58%, O=C(CN1/C(=C(/O)c2ccccc2)C(=O)c2ccccc2S1(=O)=O)c1ccccc1 -0.58%, c1coc(-c2nn3c(-c4ccco4)nnc3s2)c1 24.5%, COc1cccc(-c2nnc3sc(-c4ccco4)nn23)c1 5.27%, CCOc1ccccc1NC(=O)CSc1n[nH]c(=O)n1-c1ccccc1 -11.6%, CCOC(=O)Nc1ccc2c(c1)OCO2 -0.36%, COC(=O)CNc1ccc2c(c1)OCO2 26.3%, Cn1c(CNC(=O)CNC(=O)c2cccc(F)c2)cc(=O)n(C)c1=O 1.22%, O=C1CC(N2CCSCC2)C(=O)N1c1cccc(Cl)c1 (stereo not given) 2.84%, COc1ccc(/C=C2/C(=N)N3N=C(CC(=O)N4CCCC4)SC3=NC2=O)cc1 -6.36%, N=C1/C(=C/c2ccco2)C(=O)N=C2SC(CC(=O)N3CCCC3)=NN12 22.9%, COc1ccc(CNC(=O)COC(=O)c2[nH]c(C)c(C(C)=O)c2C)cc1OC 7.14%, CN(c1ccc(OCC(=O)NC2CCC(O)CC2)cc1)S(=O)(=O)c1ccc(Cl)cc1 (stereo not given) -2.71%, O=c1cc(-c2ccccc2F)oc2ccccc12 17.5%, O=c1cc(-c2ccccc2Cl)oc2cc(O)cc(O)c12 -0.34%, O=c1[nH]c(=O)n(Cc2ccccc2)c2nc(-c3cccs3)n(CCO)c12 0.78%, Cc1ccc(S(=O)(=O)Cn2nnnc2C(CC(C)C)N2CCN(c3ccccc3)CC2)cc1 (stereo not given) -7.24%, Cc1ccc(S(=O)(=O)Cn2nnnc2C(CC(C)C)N2CCN(C(=O)c3ccco3)CC2)cc1 (stereo not given) 28%, Cc1ccc2cccc(Oc3ncnc4scc(-c5ccccc5)c34)c2n1 -1.8%, COC(=O)CSc1ncnc2scc(-c3ccccc3)c12 13.7%, COc1ccc(C2CC(=O)c3ccccc3O2)cc1 (stereo not given) 18.3%, COc1cc(C)cc2c1OC(c1ccccc1)CC2=O (stereo not given) -0.37%, O=c1c2cn[nH]c2[nH]c(=S)n1-c1ccccc1F -1.23%, CCC(C)NCCCOc1c(C)cc(C)cc1Br (stereo not given) -1.93%, COCC(=O)N(CCc1ccc(OC)cc1)Cc1nc2ccccc2c(=O)[nH]1 0.5%, CCC(CC)C(=O)N(CCc1ccc(OC)cc1)Cc1nc2ccccc2c(=O)[nH]1 -1.67%, O=C(CNC(=O)c1cccc(Cl)c1)NCC(c1cccs1)N1CCOCC1 (stereo not given) -8.67%, Cc1nnc2ccc(-c3cccc(NS(C)(=O)=O)c3)nn12 30.9%, Cc1cc(C)n2c(SCC(O)=C(C#N)c3nc4ccccc4[nH]3)nnc2n1 -1.4%, CCCn1c(SC/C(O)=C(\C#N)c2nc3ccccc3[nH]2)n[nH]c1=O 8.52%, O=C(Nc1ccccn1)C1CCN(S(=O)(=O)c2cccs2)CC1 -2.3%, O=C(Nc1ccc(Cl)cn1)C1CCN(S(=O)(=O)c2cccs2)CC1 2.8%, Cc1ccc(S(=O)(=O)NCC(=O)OC(C(=O)c2ccccc2)c2ccccc2)cc1 (stereo not given) 17.9%, CCCCN1C(=O)C(CC(=O)NCc2ccco2)CC(C(=O)N(CC)CC)=C1C (stereo not given) -1.7%, Cn1cc(C(=O)N/N=C/c2ccc(Br)c([N+](=O)[O-])c2)c2ccccc21 -0.7%, NC(=O)COC(=O)CNC(=O)c1ccc(Cl)cc1 -2.39%, Cc1cccc(C(=O)Nc2sc3c(c2C#N)CCCCC3)c1 -5.88%, Cc1ccc(C(=O)Nc2sc3c(c2C#N)CCCCC3)cc1C -3.7%, CC(C)(C)c1ccc(OCCC(=O)OCC(=O)Nc2ccc(N3CCOCC3)cc2)cc1 -3.5%, O=Nc1c(O)ccc2cc(S(=O)(=O)O)ccc12 24.3%, O=P(c1ccccc1)(c1ccccc1)c1cc(S(=O)(=O)O)ccc1O 26.4%, Nc1cc(S(=O)(=O)O)cc2ccc(S(=O)(=O)O)cc12 0.1%, O=C(O)c1cc(S(=O)(=O)O)ccc1O 9.92%, COc1ccc(C)cc1-n1c(C)cc(C=O)c1C -0.15%, c1ccc(Cn2ncc3ccccc32)cc1 23.7%, Cc1cc([N+](=O)[O-])nn1CC(=O)N/N=C/c1ccccc1Br -3.16%, Cc1nc2ccc(NC(=O)Cc3ccccc3F)cc2s1 13.4%, COC(=O)c1cc(OC)c(OC)cc1NC(=O)Cc1cccs1 10.3%, O=C(Cc1cccs1)Nc1ccc(S(=O)(=O)Nc2ncccn2)cc1 26.2%, Cc1cc(NC(=O)CCCC(=O)NCc2cccs2)no1 10.9%, Cc1cc(NS(=O)(=O)c2ccc(NC(=O)Cc3cccs3)cc2)no1 -3.09%, Cc1ccnc(NS(=O)(=O)c2ccc(NC(=O)Cc3ccccc3)cc2)n1 4.16%, Cc1nc2ccc(NC(=O)Cc3ccsc3)cc2s1 -2.69%, COC(=O)c1ccc(C(=O)OC)c(NC(=O)CCC(=O)O)c1 17.1%

From PubChem BioAssay AID1117319 (Southern Research Institute, 2015)
